SNCA viab count: counter-screen for SNCA expression inhibitors: cell viability. HEK-293-SNCA-luc viability, GF-AFC fluorescence, 24 h. Potency, µM (top dose mostly 57.1 µM), without a hit: at the highest dose activity change, negative = cytotoxicity, actives largely listed as cytotoxic. 0.12% of 150,000 active. AID 1671193;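 also: potency is read from the fitted curve at half-maximal effect; 0% = DMSO-treated cells and -100% = medium-only wells without cells; nearly all actives have a fitted effect of over 30% in size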
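Cytotoxicity counterscreen: after 24 h compound treatment of genome-edited SNCA-luciferase HEK-293 cells, live-cell protease substrate GF-AFC read by fluorescence after 30 min; activity scaled between DMSO (0%) and medium-only (-100%), curves Hill-fitted.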
KDM5B inhibitor: inhibitors of human KDM5B histone demethylase; KDM5B demethylase, FDH-coupled NADH fluorescence (FDH is formaldehyde dehydrogenase); Potency, µM (doses to about 57.7 µM), actives largely listed as inhibitors; 2.6% of 220,000 active; AID 1347165; also: potency is read from the fitted curve at half-maximal effect; 0% is about no effect; nearly all actives have a fitted effect of over 70% in size
Target sequence (Q9UGL1 whole entry, looked up): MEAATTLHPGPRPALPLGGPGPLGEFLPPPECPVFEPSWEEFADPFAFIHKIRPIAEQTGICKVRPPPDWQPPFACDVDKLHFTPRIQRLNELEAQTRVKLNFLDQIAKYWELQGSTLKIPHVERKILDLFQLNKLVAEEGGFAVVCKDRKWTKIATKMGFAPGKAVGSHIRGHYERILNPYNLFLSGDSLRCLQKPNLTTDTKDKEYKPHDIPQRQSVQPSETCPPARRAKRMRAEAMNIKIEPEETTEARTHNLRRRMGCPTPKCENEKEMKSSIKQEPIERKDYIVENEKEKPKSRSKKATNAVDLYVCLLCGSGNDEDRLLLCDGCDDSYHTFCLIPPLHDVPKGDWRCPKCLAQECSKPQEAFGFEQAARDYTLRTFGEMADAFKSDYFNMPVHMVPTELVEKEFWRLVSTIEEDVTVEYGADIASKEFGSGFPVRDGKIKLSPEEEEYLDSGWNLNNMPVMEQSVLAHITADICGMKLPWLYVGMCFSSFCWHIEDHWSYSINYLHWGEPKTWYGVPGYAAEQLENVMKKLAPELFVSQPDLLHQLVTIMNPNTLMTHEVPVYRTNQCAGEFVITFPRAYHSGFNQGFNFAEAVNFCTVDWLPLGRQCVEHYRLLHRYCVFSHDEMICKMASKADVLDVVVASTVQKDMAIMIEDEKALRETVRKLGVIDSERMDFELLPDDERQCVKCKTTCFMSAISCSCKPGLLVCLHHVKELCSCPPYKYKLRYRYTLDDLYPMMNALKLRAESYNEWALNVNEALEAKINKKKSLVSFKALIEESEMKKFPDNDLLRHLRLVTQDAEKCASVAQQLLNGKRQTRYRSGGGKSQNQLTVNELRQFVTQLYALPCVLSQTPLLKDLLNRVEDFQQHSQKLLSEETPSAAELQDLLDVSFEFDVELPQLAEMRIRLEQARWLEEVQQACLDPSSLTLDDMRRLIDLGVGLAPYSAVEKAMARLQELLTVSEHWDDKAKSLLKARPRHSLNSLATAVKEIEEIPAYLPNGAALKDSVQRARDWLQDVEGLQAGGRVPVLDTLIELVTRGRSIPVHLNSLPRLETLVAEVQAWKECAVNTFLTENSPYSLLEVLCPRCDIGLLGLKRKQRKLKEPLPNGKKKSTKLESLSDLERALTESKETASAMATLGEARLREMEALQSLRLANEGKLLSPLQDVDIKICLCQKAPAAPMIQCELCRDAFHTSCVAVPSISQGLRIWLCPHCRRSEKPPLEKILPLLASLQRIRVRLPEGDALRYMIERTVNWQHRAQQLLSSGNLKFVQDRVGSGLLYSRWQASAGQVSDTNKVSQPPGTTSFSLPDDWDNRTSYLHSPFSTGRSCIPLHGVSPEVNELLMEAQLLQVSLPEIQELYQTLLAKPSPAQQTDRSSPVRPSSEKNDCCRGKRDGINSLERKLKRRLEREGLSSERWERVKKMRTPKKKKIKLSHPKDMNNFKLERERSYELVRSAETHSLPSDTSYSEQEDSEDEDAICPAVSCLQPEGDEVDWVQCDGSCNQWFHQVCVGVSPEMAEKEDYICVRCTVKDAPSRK
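KDM5BΔAP (200 nM final) in 50 mM HEPES pH 7.5, 0.01% Tween-20 was preincubated 10 min at RT with compound over a concentration range. Substrate mix (H3K4me3 12.5 µM, α-KG 25 µM, Fe²⁺, ascorbate, NAD⁺, FDH) was added, and NADH fluorescence change over 30 min gave dose-response curves.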
SNCA expr inh: inhibitors of alpha-synuclein (SNCA) gene expression; HEK-293 SNCA-luciferase knock-in, luminescence, 24 h; Potency, µM (highest dose often 57.2 µM), for inactives: at the highest dose activity change, negative = inhibition, actives largely listed as inhibitors; 0.17% of 140,000 active;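 also: potency is read from the fitted curve at half-maximal effect; plate controls were DMSO cells for no effect and cell-free wells for full effect; nearly all actives have a fitted effect of over 45% in size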
IP6K1 inh: inhibitors of human IP6K1; IP6K1 kinase, ADP-Glo luminescence, 2 h; active compounds read low; activity change, % (series mostly up to about 58 µM); 0.81% of 140,000 active; AID 1645851; in the data active = activity change below about -25%; also: % is scaled to controls: 0 for no effect and ±100 for the full control effect
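ADP-Glo luminescence measures ADP made by human IP6K1 during a 2 h RT reaction with ATP/IP6 (mix at 1.3 mM/130 uM); top library doses 57.5 and 19.1 uM final.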
IP6K1 inh cnf: confirmation of human IP6K1 inhibitors. Potency, µM (top dose mostly 49 µM), for the others: at the top dose activity change, negative = inhibition, most hits filed as inhibitors. recombinant IP6K1 kinase, ADP-Glo luminescence, 2 h. 13% of 1,200 active. shares compounds with IP6K1 inh; also: potency is read from the fitted curve at half-maximal effect; % is scaled to controls: 0 for no effect and ±100 for the full control effect; nearly all actives have a fitted effect of over 65% in size
* hit, by the source's call; i = inactive; ? = inconclusive; . = no result shown; [ ] = another dose, or the depositor's remark. In the library only some 2.8% were active in any assay of this set; here they are far more common. Unless noted, calls follow the shape of the dose curve; as a rule, active = well fitted curve in the direction sought with a large enough effect; inconclusive = small, poorly fitted or top-dose-only effect, or another doubt; inactive = no such curve, though single readings can be large; an effect the other way counts as inactive or inconclusive.

SMILES	SNCA viab count	KDM5B inhibitor	SNCA expr inh	IP6K1 inh	IP6K1 inh cnf
Cc1cccc(OCC(=O)N2CCN(Cc3cc(=O)n4nc(-c5ccccc5Cl)sc4n3)CC2)c1	4%	i	10%	-30*	3%
COc1ccccc1NC(=O)N1C[C@@H]2C[C@H](C1)c1c(C3CCCCC3)ccc(=O)n1C2	-16%[87.6 µM]	i	2%[87.6 µM]	-4	.
CN1CCN(C(=O)Cc2cccn2-c2ccc(F)cc2)CC1	1%	i	31%	6	.
COc1ccc2c(c[n+](C)c3c4cc5c(cc4ccc23)OCO5)c1OC	?	.	?	.	?
COc1ccc([C@@H]2CN(C(=O)Cc3nonc3C)[C@@H]3C4CCN(CC4)[C@@H]32)cc1	-1%	i	-2%	-38*	-15%
Cc1noc(C)c1COc1ccc(CC(=O)N2CCN(CC(=O)N3CCCCC3)CC2)cc1	.	i	.	.	.
c1cc(-c2nnc(C3CNCC34CCOCC4)o2)ccn1 (stereo unspecified)	4%	i	?	17	.
COc1cc2c(cc1OCc1ccccc1)N(C(=O)c1cccc3[nH]ccc13)CC21CCN(C)CC1	-10%	?	16%	-10	.
Cc1nc(-c2ccco2)cc([C@H]2CN3CC[C@H]2C[C@@H]3CNC2CCOCC2)n1	-11%[87.6 µM]	22µM*	11%[87.6 µM]	4	.
CC[C@]1(O)CC[C@H]2[C@@H]3CCC4=CCCC[C@@H]4[C@H]3CC[C@@]21C	-21%[23.9 µM]	.	-3%[25.6 µM]	-28*	?
C=CC(C)(O)CC/C=C(\C)C(=O)O[C@H]1[C@H](O)[C@@H](CO)O[C@@H](OC(=O)[C@]23CCC(C)(C)CC2C2=CCC4[C@@]5(C)CC[C@H](O[C@@H]6O[C@H](CO[C@@H]7OC[C@H](O)[C@H](O)[C@H]7O[C@@H]7OC[C@@H](O)[C@H](O)[C@H]7O)[C@@H](O)[C@H](O)[C@H]6O)C(C)(C)C5CC[C@@]4(C)[C@]2(C)CC3)[C@@H]1OC1OC(C)C(O[C@@H]2OC[C@@H](O)[C@H](O[C@@H]3OC[C@@H](O)[C@H](O)[C@H]3O)[C@H]2O)C(O)C1O (stereo partly specified)	-34%[12.5 µM]	.	.	-3	.
C[C@@H]1CCC2[C@@H](C)C(=O)OC3O[C@@]4(C)CCC1[C@]32OO4 (stereo partly specified)	-8%	.	.	-14	.
COc1cc2c(cc1OCC1CC1)NC(=O)C21CCN(c2nc(C)cc(C)n2)CC1	-4%[87.6 µM]	i	?	-25*	2%
CSc1cccc(NC(=O)NC[C@H]2C[C@@H]3CCN2C[C@@H]3CN(C)c2ccccc2)c1	?	i	?	-7	.
CN1CCN(C(=O)Cc2c[nH]c3ncc(-c4ccc5c(c4)OCO5)cc23)CC1	12%[87.6 µM]	?	-19%[87.6 µM]	-27*	?
CCOC(=O)[C@H]1CN(C(=O)NCc2ccccc2)[C@]2(C)C(=O)N(CC(=O)N(C)C)c3ccccc3[C@H]12	-2%[23.9 µM]	.	50%[25.6 µM]	-4	.
CCn1cc(CN2CCN(C(=O)Cc3c(C)noc3C)CC2)ccc1=O	-5%	11µM*	45%	3	.
COc1ccccc1-c1cc([C@H]2CN3CC[C@H]2C[C@@H]3COC(=O)Nc2ccccc2)nc(C)n1	5%	?	5%	9	.
N[C@@H](Cc1ccc(Oc2cc(I)c(O)c(I)c2)c(I)c1)C(=O)O	21%[23.9 µM]	.	15%[25.6 µM]	-54*	?
O=C1OC(c2ccc(O)c(S(=O)(=O)O)c2)(c2ccc(O)c(S(=O)(=O)O)c2)c2c(Br)c(Br)c(Br)c(Br)c21	2%[23.9 µM]	.	-38%[25.6 µM]	-65*	21µM*
CN(C(=O)C(c1ccccc1)c1ccccc1)[C@H](CN1CC[C@H](O)C1)c1ccccc1	-12%	.	.	-8	.

Source: PubChem BioAssay (National Center for Advancing Translational Sciences (NCATS))
